Results: paper PMC5700166
Changes are numbered by the printed parent chain.

Tests used:
Assay in all cases: protein-binding microarray (PBM); PBM: ~300 nM protein, 6 mM HEPES pH 7.8, 80 mM KCl, 0.5 mM EDTA, 0.5 mM EGTA, 6% glycerol, 35 ng/ul poly-dIdC, 1% milk, 1 h, room temperature; Ap Aiptasia and Nv Nematostella (sea anemones) / Co Capsaspora / Aq Amphimedon (sponge) / Dm Drosophila / Hu human; RHD is the Rel homology domain; high values mean tight binding
Settings in all cases: dsDNA, one strand shown
GST-Ap-NF-kB RHD = biological target: T1, GST-Ap-NF-kB RHD (Exaiptasia pallida (Aiptasia), UniProt A0A913YAJ5 2-422)
T1 sequence: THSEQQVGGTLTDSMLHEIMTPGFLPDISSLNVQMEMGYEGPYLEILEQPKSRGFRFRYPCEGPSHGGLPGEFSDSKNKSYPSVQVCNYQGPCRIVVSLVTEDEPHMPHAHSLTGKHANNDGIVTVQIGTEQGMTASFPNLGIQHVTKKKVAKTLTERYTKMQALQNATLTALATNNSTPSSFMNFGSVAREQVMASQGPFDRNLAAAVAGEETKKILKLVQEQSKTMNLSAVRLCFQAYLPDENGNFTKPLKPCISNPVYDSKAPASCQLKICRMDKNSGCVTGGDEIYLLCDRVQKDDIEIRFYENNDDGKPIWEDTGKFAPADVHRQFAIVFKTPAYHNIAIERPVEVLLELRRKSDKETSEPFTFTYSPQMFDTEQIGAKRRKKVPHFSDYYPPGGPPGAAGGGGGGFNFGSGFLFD

[1] = biological target: T2, GST-Nv-NF-kB (Cys allele) (Nematostella vectensis, UniProt E5G601 2-411)
T2 sequence: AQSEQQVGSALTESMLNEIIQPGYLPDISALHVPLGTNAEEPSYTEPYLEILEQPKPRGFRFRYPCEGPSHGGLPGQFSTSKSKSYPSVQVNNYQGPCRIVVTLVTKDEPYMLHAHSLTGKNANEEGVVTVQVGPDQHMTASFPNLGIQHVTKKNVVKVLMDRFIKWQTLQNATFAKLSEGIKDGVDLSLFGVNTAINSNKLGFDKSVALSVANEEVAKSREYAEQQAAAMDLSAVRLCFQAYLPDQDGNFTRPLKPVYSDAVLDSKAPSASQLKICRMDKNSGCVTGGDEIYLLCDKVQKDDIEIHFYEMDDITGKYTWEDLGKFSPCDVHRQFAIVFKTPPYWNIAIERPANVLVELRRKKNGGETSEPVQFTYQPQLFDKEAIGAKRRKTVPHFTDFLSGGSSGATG

[2] = biological target: T3, GST-Nv-NF-kB (Ser allele) (Nematostella vectensis, UniProt A7UNT2 2-411)
T3 sequence: T2 sequence with Q21R, C66S, S207N, E215Q, V217A, E225K, A268E, D399E

GST-Co-NF-kB = biological target: T4, GST-Co-NF-kB (Capsaspora owczarzaki, UniProt F1ARL5 200-546)
T4 sequence: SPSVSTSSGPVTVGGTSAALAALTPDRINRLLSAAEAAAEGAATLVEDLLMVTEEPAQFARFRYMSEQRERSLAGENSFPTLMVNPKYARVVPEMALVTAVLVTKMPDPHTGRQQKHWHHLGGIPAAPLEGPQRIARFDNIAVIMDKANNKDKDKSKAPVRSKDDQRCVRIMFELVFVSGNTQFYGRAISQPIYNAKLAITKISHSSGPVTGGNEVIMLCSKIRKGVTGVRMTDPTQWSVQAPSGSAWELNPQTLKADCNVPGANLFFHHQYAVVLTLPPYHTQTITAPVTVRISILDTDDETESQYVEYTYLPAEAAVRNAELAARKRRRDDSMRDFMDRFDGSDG

GST-Dm-Relish = biological target: T5, GST-Dm-Relish (Drosophila melanogaster, UniProt Q94527 99-473)
T5 sequence: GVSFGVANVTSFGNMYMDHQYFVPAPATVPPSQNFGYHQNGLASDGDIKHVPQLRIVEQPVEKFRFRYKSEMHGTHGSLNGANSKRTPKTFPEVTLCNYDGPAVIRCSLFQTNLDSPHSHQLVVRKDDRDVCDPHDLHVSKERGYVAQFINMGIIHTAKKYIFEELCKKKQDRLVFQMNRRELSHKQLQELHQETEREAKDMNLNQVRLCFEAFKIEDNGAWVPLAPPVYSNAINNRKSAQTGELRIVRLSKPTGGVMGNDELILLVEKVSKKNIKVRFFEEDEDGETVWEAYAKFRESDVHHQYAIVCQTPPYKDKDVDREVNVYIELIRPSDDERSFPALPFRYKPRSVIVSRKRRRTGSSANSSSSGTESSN

GST-Aq-NF-kB = biological target: T6, GST-Aq-NF-kB (Amphimedon queenslandica, UniProt A9Y5G7 2-389)
T6 sequence: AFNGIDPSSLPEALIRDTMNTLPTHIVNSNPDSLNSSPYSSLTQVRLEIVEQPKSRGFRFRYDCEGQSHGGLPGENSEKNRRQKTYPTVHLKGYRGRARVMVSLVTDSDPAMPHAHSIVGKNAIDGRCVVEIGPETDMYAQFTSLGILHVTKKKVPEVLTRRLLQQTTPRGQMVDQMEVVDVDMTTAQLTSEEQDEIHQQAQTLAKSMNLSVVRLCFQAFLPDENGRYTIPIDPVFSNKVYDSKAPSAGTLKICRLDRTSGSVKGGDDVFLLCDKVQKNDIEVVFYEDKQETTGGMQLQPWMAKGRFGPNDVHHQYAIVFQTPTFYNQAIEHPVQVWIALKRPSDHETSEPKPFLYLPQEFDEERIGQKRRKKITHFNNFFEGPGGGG

GST-Hu-p50 = GST-Hu-p50 (Homo sapiens, UniProt P19838 7-356)
Sequence of GST-Hu-p50 (P19838 7-356): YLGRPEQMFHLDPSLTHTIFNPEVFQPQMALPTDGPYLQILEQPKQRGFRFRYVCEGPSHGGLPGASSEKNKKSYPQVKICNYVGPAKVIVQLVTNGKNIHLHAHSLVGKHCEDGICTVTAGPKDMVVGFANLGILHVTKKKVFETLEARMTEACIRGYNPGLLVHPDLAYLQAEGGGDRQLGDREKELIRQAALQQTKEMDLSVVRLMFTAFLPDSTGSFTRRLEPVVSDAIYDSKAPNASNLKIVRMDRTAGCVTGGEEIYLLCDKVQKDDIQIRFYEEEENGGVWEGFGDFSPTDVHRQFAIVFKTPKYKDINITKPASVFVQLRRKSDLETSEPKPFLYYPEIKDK

Sequence	binding signal (GST-Ap-NF-kB RHD)	binding signal [1]	binding signal [2]	binding signal (GST-Co-NF-kB)	binding signal (GST-Dm-Relish)	binding signal (GST-Aq-NF-kB)	binding signal (GST-Hu-p50)
CCGATTAACATCAGGGTAAACCCTGATGTTAATCGGGTCTTGATTCGCTTGACGCTGCTG	3.1 z-score	4.05 z-score	2.62 z-score	2.45 z-score	5.92 z-score	6.52 z-score	2.7 z-score
CCGATTAACATCAGAATATCCCCTGATGTTAATCGGGTCTTGATTCGCTTGACGCTGCTG	7.8 z-score	7.86 z-score	8.08 z-score	3.97 z-score	6.49 z-score	5.85 z-score	5.75 z-score
CCGATTAACATCAGGACGCCCCCTGATGTTAATCGGGTCTTGATTCGCTTGACGCTGCTG	6.15 z-score	5.13 z-score	3.21 z-score	1.59 z-score	3.85 z-score	7.57 z-score	4.71 z-score
CCGATTAACATCAGAAAATCCCCTGATGTTAATCGGGTCTTGATTCGCTTGACGCTGCTG	10.4 z-score	12 z-score	13.8 z-score	4.89 z-score	9.8 z-score	8.95 z-score	8.46 z-score
CCGATTAACATCAGACAATCCCCTGATGTTAATCGGGTCTTGATTCGCTTGACGCTGCTG	6.6 z-score	7.1 z-score	7.4 z-score	2.24 z-score	4.95 z-score	5.98 z-score	5.79 z-score
CCGATTAACATCAATTTCCCCCCTGATGTTAATCGGGTCTTGATTCGCTTGACGCTGCTG	7.89 z-score	7.68 z-score	8.79 z-score	11.5 z-score	6.02 z-score	6.64 z-score	6.75 z-score
CCGATTAACATCAAAAGTACCCCTGATGTTAATCGGGTCTTGATTCGCTTGACGCTGCTG	4.78 z-score	4.21 z-score	6.09 z-score	5.19 z-score	7.17 z-score	4.81 z-score	4.42 z-score
CCGATTAACATCACGGTTTTCCCTGATGTTAATCGGGTCTTGATTCGCTTGACGCTGCTG	3.99 z-score	5.02 z-score	6.45 z-score	4.63 z-score	4.43 z-score	5.43 z-score	3.91 z-score
CCGATTAACATCAGGGGGTACAATGATGTTAATCGGGTCTTGATTCGCTTGACGCTGCTG	4.98 z-score	3.08 z-score	4.91 z-score	4.94 z-score	2.37 z-score	2.98 z-score	3.09 z-score
CCGATTAACATCAGGGGACTCCATGATGTTAATCGGGTCTTGATTCGCTTGACGCTGCTG	6.58 z-score	4.64 z-score	4.65 z-score	1.82 z-score	7.69 z-score	4.63 z-score	4.91 z-score
CCGATTAACATCACAAAAGTCCCTGATGTTAATCGGGTCTTGATTCGCTTGACGCTGCTG	7.21 z-score	9.22 z-score	9.85 z-score	2.27 z-score	7.55 z-score	7.54 z-score	6.52 z-score
CCGATTAACATCAAGGGGGAAAATGATGTTAATCGGGTCTTGATTCGCTTGACGCTGCTG	6.85 z-score	6.58 z-score	10.6 z-score	9.03 z-score	4.2 z-score	6.14 z-score	7.34 z-score
CCGATTAACATCAAATTTCCCCATGATGTTAATCGGGTCTTGATTCGCTTGACGCTGCTG	7.86 z-score	9.05 z-score	10.8 z-score	9.42 z-score	4.87 z-score	7.31 z-score	6.68 z-score
CCGATTAACATCATATTTCCCCATGATGTTAATCGGGTCTTGATTCGCTTGACGCTGCTG	5.95 z-score	7.45 z-score	10.1 z-score	8.62 z-score	2.89 z-score	5.08 z-score	6.08 z-score
CCGATTAACATCACAAAACCCCCTGATGTTAATCGGGTCTTGATTCGCTTGACGCTGCTG	9.76 z-score	9.02 z-score	10.5 z-score	3.3 z-score	10.4 z-score	7.82 z-score	8.21 z-score
CCGATTAACATCAAATTCCCAACTGATGTTAATCGGGTCTTGATTCGCTTGACGCTGCTG	2.17 z-score	3.56 z-score	3.7 z-score	2.15 z-score	3.39 z-score	2.22 z-score	2.66 z-score
CCGATTAACATCAACGAATCCCCTGATGTTAATCGGGTCTTGATTCGCTTGACGCTGCTG	6.25 z-score	6.07 z-score	8.58 z-score	2.93 z-score	4.84 z-score	3.82 z-score	5.69 z-score
CCGATTAACATCAGAAATTTCCCTGATGTTAATCGGGTCTTGATTCGCTTGACGCTGCTG	5.84 z-score	8.58 z-score	8.13 z-score	5.21 z-score	4.81 z-score	7.73 z-score	5.92 z-score
CCGATTAACATCAAATTCCCCCCTGATGTTAATCGGGTCTTGATTCGCTTGACGCTGCTG	8.5 z-score	8.77 z-score	8.88 z-score	10.1 z-score	8.4 z-score	7.65 z-score	6.85 z-score
CCGATTAACATCAAAAAATACCCTGATGTTAATCGGGTCTTGATTCGCTTGACGCTGCTG	6.17 z-score	9.78 z-score	8.7 z-score	3.1 z-score	8.93 z-score	8.03 z-score	6.73 z-score
CCGATTAACATCAAGGGAAGTCCTGATGTTAATCGGGTCTTGATTCGCTTGACGCTGCTG	3.99 z-score	4.16 z-score	2.7 z-score	1.08 z-score	7.26 z-score	5.77 z-score	2.73 z-score
CCGATTAACATCAGGGGGATCCATGATGTTAATCGGGTCTTGATTCGCTTGACGCTGCTG	7.42 z-score	5.12 z-score	6.25 z-score	4.25 z-score	7.45 z-score	5.46 z-score	5.74 z-score
CCGATTAACATCAGAATTCCCGATGATGTTAATCGGGTCTTGATTCGCTTGACGCTGCTG	3.78 z-score	4.69 z-score	4.3 z-score	3.92 z-score	2.59 z-score	3.28 z-score	3.21 z-score
